Our source for the growth values is PubChem BioAssay (NCI).

The panel holds about 83,000 compounds, 20% with a hit somewhere; the sample as a whole holds those more often.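 Growth was measured after 48 h exposure to one concentration of compound in 96-well plates. Values under 10 count as active.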 Unmarked numbers belong to inactive results. Activity calls are given as the source filed them.

Some test systems named below: NCI-H23 lung; NCI-H226 lung; NCI-H322M lung; HOP-62 NSCLC; NCI-H460 lung; NCI-H522 lung; A549/ATCC NSCLC; 786-0 renal; COLO 205 colon; DU-145 prostate; K-562 leukemia; MALME-3M melanoma; MDA-MB-231 breast; RXF 393 renal; SF-268 CNS; SF-295 CNS; SF-539 CNS; UACC-257 melanoma; M14 melanoma.
Common to all, as to assay: NCI-60 one-dose screen, 48 h (100 = growth as untreated, 0 = no growth, -100 = all killed)
Details in all cases: 10 µM unless noted

For `Cc1ccc(Nc2cc(Cl)c([N+](=O)[O-])cc2[N+](=O)[O-])cc1`, the growth in the test on NCI-H23 lung is 63.8%; with NCI-H226 lung, 25.9%; in the test on NCI-H322M lung, 86.7%; in the test with HOP-62 NSCLC it was 62.8%; with NCI-H460 lung, 52.7%; with NCI-H522 lung, -41.7% (active). The growth in the test on A549/ATCC NSCLC was 76.7%; in the test with 786-0 renal it was 23.5%; in the test on COLO 205 colon, -31.2% (active); in the test with DU-145 prostate, 46.7%; in the test with K-562 leukemia, 13.3%; with MALME-3M melanoma, 70.4%. In addition, the growth is 18.3% in the test on MDA-MB-231 breast; -41.2% (active) in the test on RXF 393 renal; 27.7% in the test on SF-268 CNS; 99.4% in the test on SF-295 CNS; 21.7% with SF-539 CNS; 73.6% in the test on UACC-257 melanoma. Also, the growth in the test with M14 melanoma was 34.7%.
With `c1cc2c(cc1-c1cnc3nonc3n1)OCO2`, the growth in the test on NCI-H23 lung was 99.3%; with NCI-H226 lung it was 93.4%; in the test on NCI-H322M lung it was 103%; in the test with HOP-62 NSCLC it was 83.5%; with NCI-H460 lung, 100%; with NCI-H522 lung it was 55.9%. The growth in the test with A549/ATCC NSCLC is 97.4%; with 786-0 renal, 109%; with COLO 205 colon, 91.2%; in the test on DU-145 prostate, 103%; with K-562 leukemia, 59.3%; in the test on MALME-3M melanoma, 98.6%. For the same molecule, the growth in the test on MDA-MB-231 breast was 75.1%; in the test with RXF 393 renal, 122%; with SF-268 CNS, 82.9%; in the test on SF-295 CNS, 101%; with SF-539 CNS, 73.2%; in the test with UACC-257 melanoma, 93%. For the same molecule, in the test on M14 melanoma, the growth was 101%.
As for `O=C(NO)c1ccc(CNc2cccc3nc(C4CC4)n(-c4ccccc4)c(=O)c23)cc1`, the growth with NCI-H23 lung is -48.4% (active); with NCI-H226 lung, 44.4%; with NCI-H322M lung, 37.7%; with HOP-62 NSCLC, 21.5%; in the test with NCI-H460 lung, 22.6%; in the test on NCI-H522 lung, 19.2%. The growth in the test with A549/ATCC NSCLC is 15.3%; in the test with 786-0 renal, 24.8%; with COLO 205 colon, 8.11% (active); in the test on DU-145 prostate, 3.14% (active); in the test on K-562 leukemia it was 11.2%; in the test on MALME-3M melanoma it was 36.7%. Moreover, the growth in the test on MDA-MB-231 breast was 26.4%; in the test with RXF 393 renal, -18.7% (active); in the test with SF-268 CNS, 7.14% (active); in the test with SF-295 CNS it was 12.9%; with SF-539 CNS it was 9.38% (active); with UACC-257 melanoma, 37.6%. The growth with M14 melanoma is 18.4%.
As for `COc1ccccc1-[n+]1cc(-c2ccc(-c3ccccc3)cc2)n2c1CCCCC2`, the growth in the test on NCI-H23 lung is 2.82% (active); in the test on NCI-H226 lung, 21.8%; with NCI-H322M lung, 20%; in the test on HOP-62 NSCLC it was 12.6%; in the test on NCI-H460 lung, 7.28% (active); with NCI-H522 lung, -12% (active). Also, the growth was 10.3% with A549/ATCC NSCLC; 18.5% with 786-0 renal; -7.92% (active) with COLO 205 colon; 20.7% in the test with DU-145 prostate; 10.5% with K-562 leukemia; 0.879% (active) in the test with MALME-3M melanoma. The growth in the test with MDA-MB-231 breast is 19.1%; in the test with RXF 393 renal, 15.2%; in the test on SF-268 CNS, 21.2%; with SF-295 CNS it was -1.81% (active); in the test with SF-539 CNS, 18.2%; in the test with UACC-257 melanoma, -22.9% (active). Moreover, in the test on M14 melanoma, the growth was 11.1%.
As for `O=C1Nc2ccc(Br)cc2/C1=N/c1nc(-c2ccccc2)cs1`, the growth with NCI-H23 lung was 92.4%; in the test with NCI-H226 lung, 75.7%; in the test on NCI-H322M lung, 88%; with HOP-62 NSCLC, 53.8%; with NCI-H460 lung it was 90.9%; in the test on NCI-H522 lung, 71.4%. The growth in the test with A549/ATCC NSCLC is 80.3%; in the test with 786-0 renal it was 85.2%; with COLO 205 colon, 94.7%; in the test on DU-145 prostate, 89.3%; in the test with K-562 leukemia it was 82.4%; in the test with MALME-3M melanoma it was 101%. Further, the growth with MDA-MB-231 breast was 77%; in the test on RXF 393 renal, 91.7%; with SF-268 CNS, 79.5%; in the test on SF-295 CNS, 102%; in the test on SF-539 CNS, 98.6%; with UACC-257 melanoma, 78.2%. Further, in the test with M14 melanoma, the growth was 87.5%.
As to `O=C(/C=C/c1ccccc1Br)c1cccc(OCCCCOc2cccc(C(=O)/C=C/c3ccccc3Br)c2)c1`, the growth with NCI-H23 lung is 89.3%; in the test on NCI-H226 lung, 89.9%; in the test with NCI-H322M lung, 98.8%; in the test on HOP-62 NSCLC it was 103%; in the test with NCI-H460 lung it was 95.5%; in the test with NCI-H522 lung, 90.7%. The growth with A549/ATCC NSCLC was 87.7%; in the test on 786-0 renal, 104%; in the test with COLO 205 colon, 103%; in the test on DU-145 prostate, 104%; in the test with K-562 leukemia, 94.6%; in the test on MALME-3M melanoma, 99.6%. Also, the growth was 104% with MDA-MB-231 breast; 96.9% in the test on RXF 393 renal; 101% in the test on SF-268 CNS; 95.5% in the test on SF-295 CNS; 102% in the test with SF-539 CNS; 94.1% with UACC-257 melanoma. Also, the growth with M14 melanoma is 88%.
As to `CC(C)(C)OC[C@@H]1N=C(c2ccc(Br)cc2)Nc2nc3ccccn3c2C1=O`, the growth with NCI-H23 lung is 71.5%; with NCI-H226 lung, 78.1%; in the test with NCI-H322M lung, 84.8%; in the test on HOP-62 NSCLC, 54.5%; with NCI-H460 lung, 41.3%; in the test with NCI-H522 lung it was 33.4%. For the same molecule, the growth in the test with A549/ATCC NSCLC was 51.6%; in the test on 786-0 renal, 94.2%; with COLO 205 colon, 62.7%; in the test with DU-145 prostate it was 82.7%; in the test with K-562 leukemia, 25.3%; with MALME-3M melanoma it was 51.5%. Besides, the growth is 61.5% with MDA-MB-231 breast; 61.6% in the test on RXF 393 renal; 74.3% with SF-268 CNS; 30.9% with SF-295 CNS; 75.7% with SF-539 CNS; 62.3% with UACC-257 melanoma. Further, the growth with M14 melanoma is 46.4%.
Consider `COc1cc(NCC(O)CN(CC(C)C)CC(C)C)c2ncccc2c1` (configuration not stated), for which the growth with NCI-H23 lung is 82%; in the test with NCI-H226 lung, 74.9%; in the test on NCI-H322M lung it was 95.6%; with HOP-62 NSCLC it was 84.8%; in the test on NCI-H460 lung, 95.4%; in the test on NCI-H522 lung it was 55.9%. In addition, the growth in the test with A549/ATCC NSCLC is 91.6%; with 786-0 renal, 85%; in the test with COLO 205 colon it was 81%; with DU-145 prostate it was 113%; in the test on K-562 leukemia it was 59.6%; with MALME-3M melanoma it was 89.6%. The growth was 85.5% in the test with MDA-MB-231 breast; 51.5% in the test on RXF 393 renal; 98.5% with SF-268 CNS; 91.9% with SF-295 CNS; 102% with SF-539 CNS; 77.2% in the test on UACC-257 melanoma. Moreover, the growth with M14 melanoma is 87.7%.
